Experiment in all cases: NCI-60 one-dose screen, 48 h (100 = growth as untreated, 0 = no growth, -100 = all killed)
What all share (details): 10 µM unless noted

Test [1] deals with SK-MEL-2 melanoma.
Test [2] deals with EKVX NSCLC.
The subject of test [3] is SN12C renal.
The test system of test [4] is UO-31 renal.
Test [5] concerns TK-10 renal.
For test [6], the system named is ACHN renal.
Test [7] relates to CAKI-1 renal.
Test [8] has as its system A498 renal.
Test [9] deals with CCRF-CEM leukemia.
Test [10] concerns MOLT-4 leukemia.
In test [11] the test system is SR leukemia.
Test [12] deals with RPMI-8226 leukemia.
In test [13] the test system is OVCAR-8 ovarian.
Test [14] has as its system OVCAR-5 ovarian.
Test [15] relates to OVCAR-4 ovarian.
Test [16] has as its system SK-OV-3 ovarian.
The subject of test [17] is IGROV1 ovarian.
Test [18] has as its system OVCAR-3 ovarian.
For test [19], the system named is HS 578T breast.
For test [20], the system named is NCI/ADR-RES ovarian.

About 83,000 compounds went through this panel and 20% of them were active in at least one assay; those are over-represented in the sample as a whole.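 How to read the values: 0–100, growth inhibition (40 = 60% inhibited); 0, no net growth; -100 to 0, cell death (-40 = 40% of starting cells died; -100 = all dead).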 Values without a mark were called inactive. Calls of active or inactive are those of the source. The calls were made as follows: active = growth percent below 10; inactive = the rest.

Regarding `C(=N\Nc1nnc2n1N=C(c1ccccc1)CS2)/c1ccc(OCc2ccccc2)cc1`, the growth in test [1] is 104%; in [2] it was 101%; in test [3] it was 98.6%; in test [4], 79.5%; in test [5], 98.2%; in test [6], 112%. For the same molecule, the growth in [7] is 107%; in test [8] it was 108%; in test [9] it was 97.2%; in [10], 92.8%; in test [11], 93.4%; in test [12] it was 86.6%. In addition, the growth in test [13] was 102%; in test [14] it was 114%; in test [15], 120%; in [16] it was 109%; in test [17], 99.6%; in test [18] it was 113%. The growth in test [19] was 112%; in test [20], 96.6%.
In the case of `C=CCn1c(SCC(=O)Nc2ccc(C(=O)/C=C/c3ccc(Cl)cc3)cc2)nnc1-c1ccccc1`, the growth was 109% in test [1]; 92.3% in test [2]; 92.8% in test [3]; 76.5% in test [4]; 87.9% in test [5]; 99.9% in test [6]. In addition, the growth was 92.6% in test [7]; 99.5% in test [8]; 85.6% in [9]; 68.6% in test [10]; 82.5% in test [11]; -16% (active) in test [12]. Also, the growth in test [13] was 102%; in test [14], 95.3%; in test [15], 85.2%; in test [16], 98.2%; in test [17] it was 89.1%; in test [18], 90.2%. Also, the figures for the growth in [19] and in test [20] were 111% and 93.7%, respectively.
As for `Cn1ccnc1C(=O)/C=C/c1ccc(C(=O)Nc2ccccc2F)cc1`, the growth was 76.2% in test [1]; 32.4% in test [2]; 8.08% (active) in [3]; 34.9% in test [4]; 44.7% in test [5]; 21.1% in test [6]. The growth is 25.8% in test [7]; 17.9% in [8]; 3.74% (active) in test [9]; 12.1% in test [10]; 6.83% (active) in test [11]; 9.83% (active) in test [12]. The growth is 15.6% in [13]; 18% in [14]; 37.7% in test [15]; 51.9% in test [16]; 13.5% in test [17]; -4.52% (active) in [18]. In addition, the values for the growth in test [19] and in test [20] were 17.1% and 21.7%, respectively.
`O=C1c2ccccc2C(=O)c2cc(Cn3c[n+](Cc4ccc5ccccc5c4)c4ccccc43)ccc21`: the growth in [1] was 51.2%; in [2], 73.9%; in [3] it was 47.8%; in test [4], 72.8%; in [5], 67.8%; in [6], 92.4%. Further, the growth was 40.5% in [7]; 77.8% in [8]; 22.1% in test [9]; 28.1% in [10]; 38.1% in test [11]; 2.45% (active) in test [12]. For the same molecule, the growth in [13] is 41.4%; in test [14] it was 59.3%; in test [15] it was 47.2%; in [16], 83.2%; in test [17], 3.66% (active); in [18] it was 34.9%. Moreover, the growth is 62.2% in [19] and 91.1% in [20].
For the molecule `CCCN1C(=O)N(CCC)C2C1NC(=S)N2/N=C/C=C/c1ccccc1OC` (stereo not given), the growth in test [1] is 49.6%; in test [2], 51.5%; in test [3], 38.3%; in test [4] it was 39.5%; in test [5], 57.3%; in [6], 41.4%. Besides, the growth is 26.6% in [7]; -5.66% (active) in test [8]; 10.1% in [9]; 27.6% in test [10]; 22% in test [11]; 19% in test [12]. For the same molecule, the growth in [13] is 12.2%; in test [14], 26.7%; in test [15] it was 55.2%; in [16], 34.9%; in test [17], 30.6%; in [18], -20.9% (active). Also, the growth in test [19] was 9.95% (active); in test [20], 9.94% (active).
Take `COc1ccc(/C(C)=C(\c2ccc(Cl)cc2)c2ccc(OCCCN(C)C)cc2)cc1`: the growth in test [1] is 90.4%; in [2] it was 88.6%; in [3], 79.9%; in [4], 64.5%; in test [5], 94.7%; in test [6], 91.9%. Moreover, the growth was 67.1% in test [7]; 93.4% in [8]; 53.1% in test [9]; 55.8% in test [10]; 0.701% (active) in test [11]; 25.6% in test [12]. Besides, the growth in test [13] is 85%; in test [14], 83.4%; in test [15] it was 90.4%; in test [16] it was 111%; in [17] it was 81.3%; in test [18] it was 89%. The growth in [19] was 71.5%; in test [20], 86.5%.
As for `N#CC1=C(N)Oc2c(ccc3ccccc23)C1c1cc2ccccc2n2nnnc12` (stereo not given), the growth in [1] was 12%; in test [2], 52.1%; in test [3], 27.3%; in test [4], 25.9%; in test [5] it was 37.3%; in test [6], 22.7%. Besides, the growth in test [7] was 31.6%; in test [8] it was -2.46% (active); in test [9], -5.43% (active); in test [10] it was 10.6%; in test [11], 3.88% (active); in test [12], -8.74% (active). The growth is 26.6% in [13]; 39.4% in test [14]; 65% in [15]; 12.5% in test [16]; 33.3% in [17]; -20.7% (active) in test [18]. Moreover, the growth was 17.7% in [19] and 0.93% (active) in test [20].
With `Cc1ccc(Nc2cc(N)nc(N)n2)cc1`, the growth in test [1] is 112%; in test [2] it was 95.7%; in test [3] it was 110%; in [4] it was 87.7%; in [5], 108%; in test [6], 102%. In addition, the growth was 87.1% in test [7]; 105% in test [8]; 107% in test [9]; 91.3% in test [10]; 105% in [11]; 93.5% in test [12]. Moreover, the growth in [13] was 103%; in test [14] it was 107%; in test [15], 96.9%; in test [16] it was 98.1%; in test [17], 92.4%; in test [18] it was 99.6%. Further, the figures for the growth in [19] and in test [20] were 100% and 95%, respectively.

The values above are taken from PubChem BioAssay (NCI).
